Assay outcomes (PubChem BioAssay)
A selection: hits, their analogues and other compounds. The true share with any hit is near 1.6%.
KCNQ2 inh: rat KCNQ2 potassium channel inhibitors, primary screen, cell-based, CHO-K1, FluxOR thallium flux, B-score; Potassium voltage-gated channel subfamily KQT member 2 (Rattus norvegicus), O88943; 20 min; hits give low values; B-score at 10 µM; 1.1% of 310,000 active; AID 2156, 2009;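 active means fluorescence ratio B-score at most minus 3 library SDs, with starting brightness B-score within 2 library SDs, cut at about -5.5 in these data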
KCNQ2 pot: potentiators of rat KCNQ2 potassium channel. AID 2239, 2010. B-score at 10 µM. 0.54% of 310,000 active. CHO-K1 KCNQ2, FluxOR thallium flux fluorescence; hits give high values;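 active means fluorescence ratio B-score at least 3 SD of library B-scores, with initial fluorescence B-score within 3 of them, cut at about 5.3 in these data; same plate scores as AID 2156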;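 further: B-score of peak minus minimum over baseline fluorescence ratio after K+ and Tl+ stimulus; positive B-score means potentiation of KCNQ2 with more thallium influx and brighter signal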
Kir21 confirm: mouse Kir2.1 channel blockers, retest, confirmation, cell-based, FluxOR thallium flux, duplicate. shares compounds with KCNQ2 pot. Kir2.1-expressing cells, FluxOR thallium flux fluorescence; hits give low values. Tl flux remaining, % of negative control (hits give low values), % at 10 µM. 41% of 2,300 active;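 active means Primary-screen hit whose thallium flux fell at least 3 control SD below untreated wells in both duplicates, with normal baseline fluorescence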;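 further: 0% = blank wells without stimulus and 100% = stimulated no-compound controls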
Target sequence (P35561 whole entry, looked up): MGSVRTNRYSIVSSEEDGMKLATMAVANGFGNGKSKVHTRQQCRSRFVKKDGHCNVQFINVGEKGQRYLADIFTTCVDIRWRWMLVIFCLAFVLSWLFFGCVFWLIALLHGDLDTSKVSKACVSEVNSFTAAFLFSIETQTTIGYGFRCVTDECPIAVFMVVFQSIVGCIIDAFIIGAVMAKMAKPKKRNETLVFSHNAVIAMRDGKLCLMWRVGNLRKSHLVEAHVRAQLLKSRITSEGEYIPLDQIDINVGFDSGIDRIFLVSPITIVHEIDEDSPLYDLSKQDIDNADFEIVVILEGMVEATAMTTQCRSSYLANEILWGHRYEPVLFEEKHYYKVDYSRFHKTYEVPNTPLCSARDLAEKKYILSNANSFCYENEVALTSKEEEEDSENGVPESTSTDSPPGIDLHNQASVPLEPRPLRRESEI
HEK293 Tl flux: counter-screen for Kir2.1 inhibitors: effect in parental HEK293 cells. 19% of 2,300 active. FluxOR thallium flux fluorescence; 0% = unstimulated blank wells. shares compounds with KCNQ2 pot. FluxOR signal as % of negative control (100 = no effect), % at 10 µM;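 active means dye signal at least 3 control SD above or below untreated wells in both duplicates, raw fluorescence within 3, either direction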;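 further: percent is based on the flux ratio of peak minus minimum fluorescence over baseline F0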
CHO-K1 ctr: nonspecific thallium flux increase in parental CHO-K1, confirmation, counter-screen for KCNQ2 potentiator project, cell-based, FluxOR thallium flux, duplicate. parental CHO-K1 cells, FluxOR thallium flux fluorescence; zero = vehicle mean+3SD, 100% = vehicle-minus-blank window. 43% of 1,200 active. shares compounds with KCNQ2 pot. activity increase over 3SD of controls, % at 10 µM;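 active means signal rise of at least 3 SD above the untreated control mean, in both duplicate wells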;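 further: counter screen of KCNQ2 potentiator hits so any rise reflects channel-independent effects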
KCNQ1 sel pot: human KCNQ1 channel potentiation off-target, confirmation, selectivity assay for KCNQ2 potentiator project, cell-based, CHO, FluxOR thallium flux | CHO KCNQ1 stable, FluxOR thallium flux fluorescence; beyond 3SD, as % of vehicle-control signal | activation over 3SD threshold, % at 10 µM | 28% of 1,200 active | shares compounds with KCNQ2 pot;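 active means fluorescence ratio rise of at least 3 SD of vehicle wells above their mean, in both replicate wells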;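 further: 0% = vehicle mean plus 3 SD and 100% = vehicle minus unstimulated blank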
KCNQ2 pot confirm: rat KCNQ2 channel potentiators, confirmation, cell-based, CHO, FluxOR thallium flux, duplicate. shares compounds with KCNQ2 pot. CHO-KCNQ2 cells, FluxOR thallium flux fluorescence. potentiation, less the hit threshold, % at 10 µM. 68% of 1,200 active. AID 2287, 2010;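 active means fluorescence ratio rising 3 SD or more over the vehicle control mean in both replicates, plus primary screen hit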;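 further: peak minus minimum thallium fluorescence divided by baseline after K/Tl stimulus; 0% = vehicle mean plus 3 SD and 100% = vehicle minus unstimulated blank difference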
Kir2-1 sel: mouse Kir2.1 channel activation off-target, confirmation, selectivity assay for KCNQ2 potentiator project, cell-based, HEK293, FluxOR thallium flux; shares compounds with KCNQ2 pot; HEK293 Kir2.1, FluxOR thallium flux fluorescence; activity over 3SD threshold, % at 10 µM; 2% of 1,200 active; AID 2345, 2010;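 active means fluorescence ratio rise of at least 3 SD above the vehicle-control mean, seen in both replicates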;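 further: 0% = vehicle mean plus 3 SD and 100% = vehicle minus no-stimulus blank window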
KCNQ2 W236L pot: potentiators of retigabine-insensitive KCNQ2 W236L, mechanism study for KCNQ2 potentiator project, cell-based, rat KCNQ2 W236L, CHO, automated patch clamp | shares compounds with KCNQ2 pot | AID 2558, 2010 | current increase over 3SD of negative controls (%), hits give high values, % at 25 µM | automated patch clamp current | 10% of 940 active;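 active means current increase at least 3 SD of the untreated controls above them in both duplicate recordings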
Active calls of the source: *.

Screening COc1cccc(/C=N/NC(=O)CNC(=O)COc2ccccc2)c1O returned KCNQ2 inh inactive and KCNQ2 pot 1.23.
Screening CN(CCCN1CCOCC1)C(=O)c1cc(COc2cccc(C(F)(F)F)c2)on1 returned KCNQ2 inh inactive.
`Cc1ccc(C(=O)Nc2ccc(N3CCOCC3)cc2N2CCOCC2)cc1` gave KCNQ2 inh inactive.
Screening Cc1ccccc1CSc1nnc(-c2ccco2)n1Cc1ccco1 returned KCNQ2 inh inactive, Kir21 confirm 50.0%* and HEK293 Tl flux inactive.
For O=c1[nH]cc(N=Cc2cc(Cl)cc(Cl)c2O)c(=O)[nH]1 the results were KCNQ2 inh inactive, KCNQ2 pot 8.31*, Kir21 confirm inactive, HEK293 Tl flux inactive, CHO-K1 ctr 15.0*, KCNQ1 sel pot 18.0*, KCNQ2 pot confirm 23.7*, Kir2-1 sel -11.9 and KCNQ2 W236L pot inactive.
CCN1CCC(NC(=O)Nc2ccccc2C(=O)OC)CC1 was read as KCNQ2 inh inactive and KCNQ2 pot 1.49.
COc1cc2c(cc1NC(=O)c1cccc([N+](=O)[O-])c1C)oc1ccccc12 was read as KCNQ2 inh inactive.
`Cc1nc2cc(-c3cccs3)[nH]n2c(=O)c1C` gave KCNQ2 inh inactive and KCNQ2 pot 0.28.
Cc1cc(=O)[nH]c2ccc(Cl)cc12 was read as KCNQ2 inh inactive and KCNQ2 pot 0.91.
For Cc1ccc(-c2csc(NC(=S)NC(=O)c3cccs3)n2)cc1 the results were KCNQ2 inh inactive and KCNQ2 pot 3.81.
Screening COC(=O)c1ccccc1OC(=O)c1cc[n+]([O-])cc1 returned KCNQ2 inh inactive.
`c1ccc(-c2ccc(OCCCNC3CCCC3)cc2)cc1` gave KCNQ2 inh inactive, Kir21 confirm 42.5%* and HEK293 Tl flux inactive.
`CCOC(=O)C1CCCc2c1[nH]c1c(C(N)=O)cccc21` (configuration not stated) gave KCNQ2 inh inactive, KCNQ2 pot 9.7*, Kir21 confirm inactive, HEK293 Tl flux inactive, CHO-K1 ctr 3.7*, KCNQ1 sel pot -15.2, KCNQ2 pot confirm 34.0*, Kir2-1 sel -48.5 and KCNQ2 W236L pot inactive.
For NNC(=O)c1cc2nc(-c3cccs3)cc(C(F)(F)F)n2n1 the results were KCNQ2 inh inactive and KCNQ2 pot 0.98.
`CCc1cccc(CC)c1NC(=O)COC(=O)c1ccc(F)c(S(=O)(=O)N(CC)CC)c1` gave KCNQ2 inh inactive and KCNQ2 pot 0.42.
For COCC(C)n1c(C)cc(C(=O)COC(=O)C2=NN(c3ccccc3)C(=O)CC2)c1C (configuration not stated) the results were KCNQ2 inh inactive.
COc1ccc(C(=O)N/C(=C\c2cn(C)c3ccccc23)C(=O)OCCN(C)C)cc1 was read as KCNQ2 inh inactive.
For Cc1nn(C)c(Cl)c1NC(=O)OCc1ccc(Cl)cc1Cl the results were KCNQ2 inh inactive and KCNQ2 pot 1.77.
`Cc1cnc(C(=O)OCC(=O)Nc2oc(-c3ccccc3)c(-c3ccccc3)c2C#N)cn1` gave KCNQ2 inh inactive and KCNQ2 pot 0.82.
Screening Cc1ccc(Sc2nc(C)c([N+](=O)[O-])c(C)c2C#N)cc1 returned KCNQ2 inh inactive.
Cc1ccc([N+](=O)[O-])cc1NC(=O)c1ccc(CSc2ccccc2)cc1 was read as KCNQ2 inh inactive and KCNQ2 pot 0.57.
Screening Cn1c(-c2ccc3nc(N)sc3c2)nc2cc(N)ccc21 returned KCNQ2 inh inactive and KCNQ2 pot 0.58.
`O=S(=O)(N/N=C1/CC(c2ccccc2)Oc2ccccc21)c1ccc(Br)cc1` (configuration not stated) gave KCNQ2 inh inactive.
For CN(C)CCCOc1ccc(C(C)(C)c2ccccc2)cc1 the results were KCNQ2 inh inactive, Kir21 confirm 36.5%* and HEK293 Tl flux inactive.
`COC(=O)c1c(NS(=O)(=O)c2ccc3ccccc3c2)sc2c1CCCC2` gave KCNQ2 inh inactive, KCNQ2 pot 6.43*, Kir21 confirm inactive, HEK293 Tl flux inactive, CHO-K1 ctr -4.5, KCNQ1 sel pot -10.8, KCNQ2 pot confirm -17.4 and Kir2-1 sel -35.6.
For CC1CCC(C(C)C)C(OC(=O)COC(=O)c2ccc(N)cc2)C1 (configuration not stated) the results were KCNQ2 inh inactive.
For Cc1ccc(-c2csc(N3CCN(S(=O)(=O)c4ccc5c(c4)NC(=O)CO5)CC3)n2)cc1 the results were KCNQ2 inh inactive and KCNQ2 pot 0.14.
CC1CC(=O)c2cnc(N3CCOCC3)nc2C1 (configuration not stated) was read as KCNQ2 inh inactive and KCNQ2 pot 0.74.
O=C(COc1ccc(F)cc1)N1c2ccccc2CCc2ccccc21 was read as KCNQ2 inh inactive.
For CCOC(=O)/C(C#N)=C\c1ccc2c(c1)OCO2 the results were KCNQ2 inh inactive and KCNQ2 pot 0.65.
Screening CC(=O)Nc1ccc(NC(=O)c2ccc(N(Cc3ccccc3C)S(C)(=O)=O)cc2)cc1 returned KCNQ2 inh inactive and KCNQ2 pot 1.21.
